Screening results from PubChem.
PD-1 reverse act = activators reversing PD-1 mediated T-cell inhibition, primary screen, luminescence, primary human CD4 T cells, PD-L1 beads. AID 2316, 2010. CellTiter-Glo 96 h. activation, % (test concentration not listed). 29,000 tested, under 10 active; call rule not given here;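 further: 0% = median vehicle wells and 100% = positive control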
ROS inducer = ROS inducers in U2OS cancer cells, primary screen, cell-based, H2DCF-DA fluorescence | 46,000 tested, 2% active | U2OS ROS induction | ROS induction (% of piperlongumine), % at 10 µM; in the data active means ROS induction above about 79%, passing the limit was not always enough;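 further: 0% = DMSO vehicle median and 100% = reference compound median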
Numbers without * were called inactive; x = not tested or not shown. This excerpt belongs to a sample that is enriched for hits.

SMILES	PD-1 reverse act	ROS inducer
C=CCSc1nc2c(c(=O)n1Cc1ccco1)C1(CCCCC1)Cc1ccccc1-2	x	32
CCN(CC)S(=O)(=O)c1ccc2oc(C(=O)Nc3cccc(Cl)c3)c(C)c2c1	x	39
COc1cccc2sc(NC(=O)c3ccc(S(=O)(=O)N4CCCC(C)C4)cc3)nc12 (centres undefined)	5	48
CCCN(CCC)C(=O)CSc1nc2ccsc2c(=O)n1-c1ccc(Br)cc1	x	1
C[C@@H]1CN([C@H](C)CO)C(=O)c2cccc(NC(=O)c3ccc(-c4nccs4)cc3)c2O[C@@H]1CN(C)Cc1ccc(C(=O)Nc2ccccc2N)cc1	-4	214*
C=CCn1cc(C=C2C(=O)OC3(CCCC3)OC2=O)c2ccccc21	x	45
CN(C)CCSc1nc(-c2cccs2)cc(-c2ccc(Cl)cc2)c1C#N	x	20
COc1ccc(-n2nnc3c(SCC(=O)Nc4cccc(C(F)(F)F)c4)ncnc32)cc1	x	261*
C[C@H](CO)N1C[C@H](C)[C@@H](CN(C)Cc2ccc(Oc3ccccc3)cc2)Oc2ccc(NC(=O)Cc3ccccc3)cc2C1=O	-1	138*
Cc1n[nH]c(=O)c2nc(-c3ccccc3)sc12	x	-14
COc1ccc(C2C(C(=O)NC3CCCCC3)c3ccccc3C(=O)N2c2ccc(OC)cc2)cc1 (centres undefined)	x	-3
C[C@@H]1CN([C@@H](C)CO)C(=O)CCCn2nncc2CO[C@@H]1CN(C)C(=O)Nc1ccc(C(C)(C)C)cc1	x	114*
CCC(Sc1nnnn1-c1ccccc1)C(=O)Nc1sc2c(c1C#N)CCCC2 (centres undefined)	0	95*
CSc1ccccc1NC(=O)c1cnn2c(C(F)(F)F)cc(-c3ccco3)nc12	-2	171*
Cc1ccc(SCc2cc(=O)[nH]c(Nc3nc(C)c4ccccc4n3)n2)cc1	x	-14
C[C@H]1CN([C@@H](C)CO)C(=O)c2cc(NC(=O)CCC(F)(F)F)ccc2O[C@@H]1CN(C)Cc1ccc(-c2ccccc2)cc1	0	82*
COc1ccc(S(=O)(=O)N(C)CC(=O)Nc2ccccc2OC)cc1Cl	1	-11
COc1cc(Cl)c(C)cc1NC(=O)CN(C)S(=O)(=O)c1ccc(Br)cc1	1	7
CCS(=O)(=O)c1nc(S(=O)(=O)c2ccc(Cl)cc2)c(NCc2ccc(OC)cc2)s1	x	6
COCCOC(=O)N1C(=O)[C@@]2(c3ccccc31)[C@H](c1ccccc1OCCO)N1[C@H](c3ccccc3)[C@H](c3ccccc3)OC(=O)[C@H]1[C@@H]2C(=O)N1CCN(c2ncccn2)CC1	x	111*
C[C@@H]1CCCCO[C@@H](CN(C)Cc2ccccc2)[C@@H](C)CN([C@H](C)CO)C(=O)c2cc(NC(=O)c3ccccc3)ccc2O1	0	184*
N#CCNC(=O)c1ccc(-c2ccccc2)cc1	x	5
O=C(CCSc1nc(-c2ccccc2)cs1)Nc1ccccc1	-1	106*
Cc1ccc(S(=O)(=O)Nc2ccc3c(c2)C(=O)N([C@H](C)CO)C[C@H](C)[C@H](CN(C)C(=O)CCCN(C)C)OCCCC[C@@H](C)O3)cc1	x	4
C[C@@H]1CN([C@@H](C)CO)C(=O)Cc2cc(NS(=O)(=O)c3cn(C)cn3)ccc2O[C@@H]1CN(C)S(C)(=O)=O	0	109*
SMILES	PD-1 reverse act	ROS inducer
CCc1c(O)nc(SCC(=O)Nc2ccc(C(C)=O)cc2)[nH]c1=O	2	-8
C[C@@H]1CN([C@H](C)CO)C(=O)c2cccc(NC(=O)c3ccc(-c4nccs4)cc3)c2O[C@H]1CN(C)Cc1ccc(C(=O)O)cc1	-3	8
COC(=O)c1cccc(NC(=O)CSc2nc(-c3ccc(C)cc3)cc(C(F)(F)F)n2)c1	1	12
COc1ccccc1CN(C)C[C@H]1OCc2cnnn2CCCC(=O)N([C@H](C)CO)C[C@H]1C	x	113*
C[C@H](CO)N1C[C@H](C)[C@H](CN(C)Cc2ccc(C(=O)Nc3ccccc3N)cc2)Oc2c(NC(=O)Nc3ccc(F)cc3)cccc2C1=O	0	3
C[C@H](CO)N1C[C@H](C)[C@@H](CN(C)Cc2ccc(Cl)c(Cl)c2)Oc2c(NC(=O)c3ccc(-c4nccs4)cc3)cccc2C1=O	-9	97*
O=C(COc1ccccc1Cl)Nc1cccc(NC(=O)c2ccco2)c1	0	-6
C[C@H](CO)N1C[C@H](C)[C@H](CN(C)Cc2ccc(-c3ccccc3)cc2)Oc2ccc(NC(=O)CCC(F)(F)F)cc2C1=O	x	9
CC(C)Oc1ccc2c(C(F)(F)F)cc(=O)oc2c1	x	5
CCOc1ccc(NC(=O)c2ccc3c(c2)N(Cc2ccc(C)cc2)CCS3)cc1	x	-1
C[C@H](CO)N1C[C@H](C)[C@@H](CN(C)Cc2ccncc2)Oc2c(NC(=O)CCCCCC(=O)Nc3ccccc3N)cccc2C1=O	1	5
C[C@@H]1CN([C@H](C)CO)C(=O)c2cc(NC(=O)c3ccncc3)ccc2O[C@@H]1CN(C)Cc1ccc(-c2ccccc2)cc1	x	113*
COc1ccc(C#Cc2ccc3c(c2)[C@]2(C(=O)N3)[C@H](c3ccccc3OCCO)N3[C@H](c4ccccc4)[C@H](c4ccccc4)OC(=O)[C@H]3[C@@H]2C(=O)N2CCN(c3ncccn3)CC2)cc1	x	19
CCOC(=O)Cn1cnc2c(nnn2-c2ccc(C)cc2)c1=O	x	-7
Cc1ccc(NC(=O)CCN2C(=O)c3ccccc3S2(=O)=O)cc1Cl	0	-5
O=C1c2ccccc2-c2c(NCCc3ccccc3)c(=O)[nH]c3cccc1c23	-3	813*
O=C(CSCC(=O)Nc1ccccc1Oc1ccccc1)Nc1ccc2ccccc2c1	x	13
COc1ccc(CN(C)C[C@@H]2Oc3c(NC(=O)Nc4ccc(OC)cc4)cccc3C(=O)N([C@H](C)CO)C[C@H]2C)cc1	x	12
C[C@@H]1CN([C@@H](C)CO)C(=O)c2cc(NC(=O)Nc3ccc4c(c3)OCO4)ccc2O[C@@H]1CN(C)C(=O)Nc1ccc(C(F)(F)F)cc1	-3	227*
Cc1ccccc1N1C(=O)NC(=O)/C(=C\c2cn(CC(=O)N3CCOCC3)c3ccccc23)C1=O	x	117*
CS(=O)(=O)N(CC(=O)Nc1ccc(C(F)(F)F)cc1)c1ccc(F)cc1	-3	0
CCn1c(=N)c(S(=O)(=O)c2ccccc2)cc2c(=O)n3ccccc3nc21	x	94*
CCC(=O)Nc1cc(-c2nc3cccnc3s2)ccc1C	x	-4
CSc1nnc2c(n1)OC(C)Nc1ccccc1-2 (centres undefined)	0	32
CSc1ccccc1NC(=O)CN(C)S(=O)(=O)c1ccc(Cl)cc1	0	-4
SMILES	PD-1 reverse act	ROS inducer
C=CC[n+]1ccc(/C=C/c2ccccc2O)c2ccccc21	x	17
CCN1/C(=C\C(=S)Nc2ccccc2)Sc2ccccc21	0	66
COc1ccc(OC)c(S(=O)(=O)N(C)CC(=O)N2CCOCC2)c1	3	-13
COc1cccc(NC(=O)CSc2nc3ccccc3c(=O)n2-c2ccc(Br)cc2)c1	0	-8
COc1ccc(OCCCC(=O)Nc2ccc(S(=O)(=O)Nc3nccs3)cc2)cc1	x	3
CCOc1ccc(NC(=O)CCCn2nc(CC)n3c(cc4occc43)c2=O)cc1	x	1
CSc1nnc2c(n1)OC(C1CC=C(C)CC1)Nc1ccccc1-2 (centres undefined)	0	103*
Cc1nnc(SCC(=O)Nc2ccc(Cl)cc2Cl)[nH]c1=O	-1	0
C[C@@H]1CCCCO[C@H](CN(C)Cc2ccc(C(=O)O)cc2)[C@@H](C)CN([C@H](C)CO)C(=O)c2cc(NC(=O)c3ccccc3)ccc2O1	1	28
O=C(CCCn1c(=O)[nH]c2ccccc2c1=O)NCCc1ccccc1	x	2
